About 5,100 (1.2%) of roughly 410,000 compounds were called active. Inconclusive results (about 8%) are left out. This is one part of a sample in which actives are shown more often than they occur. Values without a mark were called inactive. The call rests on the fitted dose curve; tested in HEK293T cells.
Assay: High Throughput Screening for Foot and Mouth Disease Virus Antivirals; further: read-out not given here; nearly all actives have a fitted effect of over 45% in size
Details: FMDV antiviral cell-based qHTS; series mostly up to 57.9 µM; activity change, negative = inhibition: at the top concentration
On the % scale 0 is the no-effect control and ±100 the full control effect; potency means the concentration at half of the fitted maximal effect.

| SMILES | activity change, negative = inhibition [%] | Potency |
| --- | --- | --- |
| O=C(c1cccc(Br)c1)N1CCN(Cc2cc(=O)n3nc(-c4ccccc4)sc3n2)CC1 | -16 |  |
| O=C(c1cn(CC2CCCN(Cc3cc4ccccc4s3)C2)nn1)N1CCCC1 (stereo not drawn) | -5.43 |  |
| COC1=C[C@]23CCCN2CCc2cc4c(cc2[C@@H]3[C@@H]1O)OCO4 | -12.3 |  |
| CCCc1nc(SCC(=O)N2CCCC2)c2c(=O)n(C)c(=O)n(C)c2n1 | -3.3 |  |
| Nc1ccc([N+](=O)[O-])cc1 | -19.3 |  |
| CCNS(=O)(=O)c1ccc(CCC(=O)N2CCN(c3cc(Cl)ccc3C)CC2)cc1 |  | 15.8 µM (active) |
| C=C1C(=O)C23C(O)C1CCC2[C@]12COC3(O)C(O)C1C(C)(C)CC[C@H]2O (stereo partly drawn) |  | 28.2 µM (active) |
| Cc1cccn2c(=O)c(C(=O)NC(C)c3ccccc3)cnc12 (stereo not drawn) | -0.0366 |  |
| CCCS(=O)(=O)c1ncc(Cl)c(C(=O)Nc2scc(-c3ccccc3)c2C(=O)OCC)n1 |  | 25.1 µM (active) |
| CC(c1cccnc1)N(CCN(C)C)C(=O)Nc1ccc(Cl)c(Cl)c1 (stereo not drawn) | -16.7 |  |
| COC(=O)c1ccccc1-c1cc(C)cc2c1OC(CNC(=O)C1CCOC1)C2 (stereo not drawn) |  | inactive |
| O=C(c1cccc(C(=O)N2CCN(c3ccc(F)cc3)CC2)c1)N1CCN(c2ccc(F)cc2)CC1 |  | 39.8 µM (active) |
| CCCn1ccc2c(OCC(=O)NCc3ccc(F)cc3)cccc2c1=O | 0 |  |
| Cc1cccc(Nc2cc(C)nc(-n3nc(C)cc3C)n2)c1 | -11.9 |  |
| O=C(Nc1cccc(F)c1)N1CC[C@@]2(CCCN(C(=O)Oc3ccccc3)C2)C1 | -16.4 |  |
| CCCS(=O)(=O)N1CCC(C(=O)NCCCN(C)Cc2ccccc2)CC1 |  | 28.2 µM (active) |
| C=CCSSCC=C | -4.9 |  |
| O=C(O)c1c(CNCc2cccc(F)c2)c2ccccc2n1Cc1ccccc1 | 25 |  |
| O=c1oc2ccccc2cc1-c1cn(-c2ccccc2)c(=S)[nH]1 |  | 12.6 µM (active) |
| Cc1ccc(C)c(N2CCN(C(=O)CCCCn3c(=O)[nH]c4ccccc4c3=O)CC2)c1 |  | 20 µM (active) |
| CC(C)CCN1C(=O)c2ccc(C(=O)Nc3cccc(S(N)(=O)=O)c3)cc2C1=O |  | 28.2 µM (active) |

| SMILES | activity change, negative = inhibition [%] | Potency |
| --- | --- | --- |
| CO[C@H]1[C@H](NC(=O)C(C)C)c2ccccc2C12CCN(Cc1cnc(N(C)C)s1)CC2 | 5.35 |  |
| CCCNc1ncnc2c1c(-c1ccccc1)cn2-c1ccc(OCC)cc1 | -19.6 |  |
| N#Cc1cccc(-c2nc3cnc(N4CCNCC4)nc3n(C3CC3)c2=O)c1 | -8.75 |  |
| CCN(CC)c1cc(NC2CCCCC2)c2c3c(onc13)-c1ccccc1C2=O | -25.1 |  |
| CCCSc1ncc(Cl)c(C(=O)Nc2c(C(=O)Nc3ccccc3)oc3ccccc23)n1 | -12.2 |  |
| COc1cc2nc(NCC(C)c3ccccc3)n3nc(-c4ccccc4)nc3c2cc1OC (stereo not drawn) | -29.4 |  |
| O=C(COc1ccccc1Cl)Nc1ccc2nc(SCC(=O)N3CCCC3)sc2c1 |  | 31.6 µM (active) |
| Cc1ccc(C(=O)Nc2nc(-c3ccccc3)ns2)cc1 | 32.2 |  |
| Cn1cccc1C(=O)N1CCC2(CC1)CN(c1cccc(-c3ccccc3)c1)C2 | -26.7 |  |
| O=c1c(NCc2cccs2)nccn1-c1ccccc1 | 49.2 |  |
| Cc1ccc(NC(=O)CN2c3ccccc3S(=O)(=O)c3ccccc32)cc1F | -15.4 |  |
| COc1ccc2[nH]cc(CCNc3nc(-c4cccc(NS(C)(=O)=O)c4)nc4ccccc34)c2c1 | -8.4 |  |
| Cc1sc2ncnc(SCC(=O)Nc3ccc(CN4CCCC4)cc3)c2c1C | -22.6 |  |
| Cc1cc(C)c2oc(C(=O)Nc3ccc(S(=O)(=O)N4CCCCCC4)cc3)cc(=O)c2c1 | -5.36 |  |
| COc1ccccc1CNc1nc2ccc(Cl)cc2n2cnnc12 | 14.6 |  |
| CCc1ccc(-c2nn(-c3ccccc3C)cc2C(=O)N2CCN(C3CCS(=O)(=O)C3)CC2)cc1 (stereo not drawn) | -4.39 |  |
| O=C(O)c1cc(S(=O)(=O)N(Cc2ccccc2)c2ccccc2)ccc1Cl | 6.32 |  |
| CCC(C)C(=O)O[C@@H]1C[C@@]2(C)C(c3ccoc3)OC(=O)CC23OC2(C)O[C@@]14[C@@]1(C)C(CC(=O)OC)C5(C)CC1(O)C(O)(C5OC(=O)C1(C)OC1C)C(OC(C)=O)[C@@]34O2 (stereo partly drawn) | -13.6 |  |
| O=C(NCCc1ccccc1)c1ccc2c(c1)N(Cc1ccccc1)C(=O)c1ccccc1S2(=O)=O | -0.764 |  |
| O=C(c1cnccn1)N1CCC[C@@]2(CCN(Cc3ccncc3)C2)C1 | 4.24 |  |
| Cc1ccc(-c2nn(CCC(=O)Nc3ccc(Cl)c(Cl)c3)c(=O)c3ccccc23)cc1 | 1.63 |  |

| SMILES | activity change, negative = inhibition [%] | Potency |
| --- | --- | --- |
| COc1ccc(Cn2ccnc2SCC(=O)NCc2ccco2)cc1 | 11.3 |  |
| COCCn1c(=O)c(CCc2ccccc2)nc2cnc(N3CCNCC3)nc21 | -12.9 |  |
| CCc1ccc(NC(=O)c2cnc3c(-c4ccccc4)c(C)nn3c2C)cc1 | -13 |  |
| Cc1noc(C)c1-c1nccc(N2CCOCC2)n1 | -12.1 |  |
| O=C(NCc1ccc(F)cc1)C1CCN(C(=O)Nc2ccc(F)cc2)CC1 | -17 |  |
| C=CCN1C(=O)NC(=O)/C(=C/c2ccc(OCC(=O)Nc3ccc(C)cc3)cc2)C1=O | 17 |  |
| CC1C(C)N(C(=O)CCl)c2ccccc2N1C(=O)CCl (stereo not drawn) |  | 3.55 µM (active) |
| COc1ccccc1CN1CC2(CCN(S(=O)(=O)c3ccccc3)CC2)C1 | 5.12 |  |
| N#C/C(=C\c1ccccc1F)c1nc2ccccc2c(=O)[nH]1 | -17.8 |  |
| COc1cccc(N2CCN(C(=O)Nc3ccc4c(c3)NC(=O)CO4)CC2)c1 | -24.9 |  |
| COc1ccc(-c2nc3cnc(OC)nc3n(Cc3ccc(F)cc3)c2=O)cc1 | 3.53 |  |
| COc1ccc(NC(=O)N2CC3(CCN(C(=O)c4cccn4C)CC3)C2)cc1 | -0.131 |  |
| COc1ccc(Oc2ncc3nc(-c4ccc(F)cc4)c(=O)n(C)c3n2)cc1 | -9.03 |  |
| COc1ccc(C(=O)N2CCC[C@@]3(CCN(C(=O)NC(C)C)C3)C2)cc1 |  | inactive |
| CCCCCCCCCCCCCCCC(=O)OC/C=C(C)/C=C/C=C(C)/C=C/C1=C(C)CCCC1(C)C |  | inactive |
| CC1C(=O)N(Cc2ccccc2)c2ccccc2N1C(=O)c1ccccc1 (stereo not drawn) |  | 31.6 µM (active) |
| CCNS(=O)(=O)c1ccc(CCC(=O)N2CCN(c3ccc(OC)cc3)CC2)cc1 | -11.2 |  |
| Cn1c(=O)c2c(nc(NCCc3ccccc3)n2Cc2ccccc2Br)n(C)c1=O | 8.48 |  |
| C=CS(=O)c1sc(Cl)c(N2CCOCC2)c1[N+](=O)[O-] (stereo not drawn) |  | 28.2 µM (active) |
| CCCCc1c(-c2ccc(Br)cc2)ncn1CCc1ccccc1OC |  | 35.5 µM (active) |
| FC(F)(F)c1cccc(-c2cn[nH]c2C2CCCN(Cc3cccn3-c3ccccn3)C2)c1 (stereo not drawn) | -11.1 |  |
